Data from PubChem BioAssay (NCI).
The panel holds about 83,000 compounds, 20% with a hit somewhere; the sample as a whole holds those more often.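 Note: values are percent growth. 100 is the growth of untreated cells, values between 100 and 0 indicate rising inhibition; between -100 and 0 indicates cell death.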 Values without a mark were called inactive. Activity calls are given as the source filed them. The calls were made as follows: active = growth percent below 10; inactive = the rest.

What was measured:
Assay in all cases: NCI-60 one-dose screen, 48 h (100 = growth as untreated, 0 = no growth, -100 = all killed)
Conditions in all cases: 10 µM unless noted
DU-145 prostate = tested on: DU-145 prostate
K-562 leukemia = tested on: K-562 leukemia
MALME-3M melanoma = tested on: MALME-3M melanoma
MDA-MB-231 breast = tested on: MDA-MB-231 breast
RXF 393 renal = tested on: RXF 393 renal
SF-268 CNS = tested on: SF-268 CNS
SF-295 CNS = tested on: SF-295 CNS
SF-539 CNS = tested on: SF-539 CNS
UACC-257 melanoma = tested on: UACC-257 melanoma
M14 melanoma = tested on: M14 melanoma
HCT-15 colon = tested on: HCT-15 colon
HT29 colon = tested on: HT29 colon
SNB-75 CNS = tested on: SNB-75 CNS
SNB-19 CNS = tested on: SNB-19 CNS
PC-3 prostate = tested on: PC-3 prostate
SK-MEL-5 melanoma = tested on: SK-MEL-5 melanoma
LOX IMVI melanoma = tested on: LOX IMVI melanoma
SK-MEL-28 melanoma = tested on: SK-MEL-28 melanoma
U251 CNS = tested on: U251 CNS
UACC-62 melanoma = tested on: UACC-62 melanoma

| SMILES | growth (DU-145 prostate) | growth (K-562 leukemia) | growth (MALME-3M melanoma) | growth (MDA-MB-231 breast) | growth (RXF 393 renal) | growth (SF-268 CNS) | growth (SF-295 CNS) | growth (SF-539 CNS) | growth (UACC-257 melanoma) | growth (M14 melanoma) | growth (HCT-15 colon) | growth (HT29 colon) | growth (SNB-75 CNS) | growth (SNB-19 CNS) | growth (PC-3 prostate) | growth (SK-MEL-5 melanoma) | growth (LOX IMVI melanoma) | growth (SK-MEL-28 melanoma) | growth (U251 CNS) | growth (UACC-62 melanoma) |
| --- | --- | --- | --- | --- | --- | --- | --- | --- | --- | --- | --- | --- | --- | --- | --- | --- | --- | --- | --- | --- |
| NCCn1cc(-c2nc(-c3c[nH]c4ncccc34)cs2)c2cc(F)ccc21 | 93.9% | 22.6% | 78.6% | 63.9% | 86.7% | 82.1% | 96.7% | 82.7% | 93.8% | 86.2% | 58.9% | 67.2% | 64.2% | 86.1% | 58.5% | 80% | 81.7% | 101% | – | – |
| Cc1cc(N(CCCNc2ccnc3cc(Cl)ccc23)Cc2ccco2)nc(N2CCOCC2)n1 | 74.7% | 26.9% | 92.8% | 58.5% | 71% | 77.7% | 62.7% | 51.1% | 106% | – | 54.9% | 34.9% | 73.5% | 78.1% | 62.2% | 54.5% | 66% | 77.6% | 84% | – |
| CCCCC(=O)OC1CCCCC1C (stereo not drawn) | 105% | 98.8% | 94.6% | 106% | 93.4% | 98.7% | 97% | 103% | 78.5% | 95.4% | 108% | 88.2% | 87.6% | 100% | 68.1% | 91.2% | 97.9% | 98.4% | – | – |
| O=[N+]([O-])c1ccc(N/N=C(\C(=N/Nc2ccc([N+](=O)[O-])cc2[N+](=O)[O-])c2ccccc2)c2ccccc2)c([N+](=O)[O-])c1 | 86.4% | 97.3% | 65.6% | 94.2% | 111% | 82.6% | 94.6% | 89.2% | 95.2% | 100% | 84.3% | 63.5% | 99% | 102% | 85.2% | 94.3% | 97.7% | 101% | – | – |
| COc1cc2nc(Cl)nc(Nc3cccc(C(=O)/C=C/c4ccc(Cl)cc4)c3)c2cc1OC | 88.2% | 11.3% | 88.2% | 73.7% | 62.7% | 85.7% | 80.6% | 50% | 94% | – | 2.93% (active) | 19.6% | 81.3% | 54.6% | 56% | 83.9% | – | 74.2% | 50.7% | 62.8% |
| CCCCCC1CCCCN1C(=O)OCC (stereo not drawn) | 105% | 94.9% | 90.9% | 103% | 170% | 99.7% | 123% | 107% | 106% | – | 96% | 101% | 88.4% | 105% | 91.9% | 116% | – | 106% | 96.7% | 105% |
| COc1ccc2c(c1)c(-c1nc(-c3c[nH]c4ncccc34)cs1)cn2CCCN1CCCCC1 | 46.1% | -58.8% (active) | -70.9% (active) | 29.3% | 35.9% | 52.7% | 68.2% | -63.6% (active) | 71.8% | – | -5.93% (active) | -51.8% (active) | 46.9% | 43.9% | 28.5% | -87.6% (active) | -75.6% (active) | -74.9% (active) | -17.7% (active) | – |
| Cc1csc(-c2ccc3c(c2)COC3(CCCN(C)C)c2ccc(F)cc2)c1 (stereo not drawn) | 42.8% | -19.9% (active) | -71.9% (active) | 44.3% | 43.5% | 57.2% | 73.7% | 73.9% | -57.7% (active) | -70.3% (active) | 14.4% | -39.6% (active) | 32% | 74.8% | 28% | 73.6% | – | 37.5% | – | -73.6% (active) |
| N=c1c(S(=O)(=O)c2ccccc2)cc2c(=O)n3ccccc3nc2n1C1CCCC1 | 93.2% | 76.6% | 108% | 64% | 86% | 83.5% | 91.2% | 83.7% | 111% | – | 86.2% | 117% | 61.1% | 90.3% | 85% | 84.2% | – | 102% | 85.9% | 80.2% |
| O=C(/C(=C(\C(=O)c1ccccc1)c1ccccc1)c1ccccc1)c1ccccc1 | 80.1% | 14.1% | 77.2% | 66.7% | 69.5% | 56.2% | 54.7% | 82.1% | 68.8% | 66.3% | 24% | 37.6% | 72.8% | 74% | 30% | 59.5% | 64.6% | 89.8% | – | – |
| Cc1cc(N2CCOCC2)nc(N(CCCNc2ccnc3cc(Cl)ccc23)Cc2ccco2)n1 | 52.6% | 4.98% (active) | 53.6% | 19.6% | 21.2% | 50.7% | 16.6% | -2.57% (active) | 85% | -3.48% (active) | 24% | -2.68% (active) | 51.6% | 20.4% | 34.7% | 11.3% | 4.95% (active) | 49.5% | – | – |
| CCNCCCn1c2c(c3ccc([N+](=O)[O-])cc3c1=O)C(=O)c1cc(OC)cnc1-2 | 2.6% (active) | -3.04% (active) | -61.8% (active) | -32.6% (active) | -85.8% (active) | 1.69% (active) | -1.1% (active) | -48.2% (active) | -45.3% (active) | – | -12% (active) | -11% (active) | -23.8% (active) | 10.6% | 1.89% (active) | -97.3% (active) | -91% (active) | -31.5% (active) | -73.3% (active) | – |
| CCN1CCN(C(=O)[C@]23CCC(C)(C)C[C@@H]2C2=CC[C@@H]4[C@@]5(C)C/C(=C/c6cccnc6)C(=O)C(C)(C)[C@@H]5CC[C@@]4(C)[C@]2(C)CC3)CC1 | 50% | 6.69% (active) | 30.3% | 40.7% | -7.84% (active) | 37.6% | 16.7% | 41.5% | 3.05% (active) | – | 13.7% | 10.6% | 45.3% | 48.3% | 17.2% | -91% (active) | – | 41.7% | -88.1% (active) | 26.6% |
| Cc1csc(Nc2nc(-c3cccc(Br)c3)nc(C(Cl)(Cl)Cl)n2)n1 | -5.72% (active) | 84% | 98.8% | 15.5% | 20.2% | 78.1% | 20.7% | 41% | 60.6% | – | 59.3% | 18.9% | 52.5% | 39.8% | 48.9% | 91.1% | – | 47% | 35.8% | 60.5% |
| CCN1CCN(C(=O)[C@]23CCC(C)(C)C[C@H]2C2=CC[C@@H]4[C@@]5(C)CC/C(=N/O)C(C)(C)[C@@H]5CC[C@@]4(C)[C@]2(C)CC3)CC1 | 86.4% | 58.8% | 62.9% | 9.19% (active) | 81.2% | 67.2% | 65.7% | 80.4% | 80.4% | – | 15.4% | 28.3% | 59.3% | 70.4% | 39.6% | 86.5% | – | 73.2% | 38% | 87.9% |
| Nc1c2c(nc3ccc(Cl)cc13)CC(c1ccccc1)CC2=O (stereo not drawn) | 63.9% | 18% | 40.3% | 66.8% | 55.8% | 64.1% | 24.5% | 38.5% | 64% | – | 16.7% | 13.1% | 23.4% | 37% | 54.8% | 30.6% | – | 51.5% | 40.9% | 23.7% |
